# Records with an inconclusive call do not appear. Active and inactive are the calls of the source. Rule for the calls: active = hit-call score of the fitted dose curve at least 0.9, where 1 is the maximum; inconclusive = response in the unintended direction; inactive = score below 0.9.
# Assay: ATG_M_61_EcoTox2: Attagene TRANS-FACTORIAL EcoTox-2 HepG2 Assay for M61 Transcription Factor (Internal Marker)
# Description: ATG_EcoTox2 is a cell-based, multiplexed assay created by modifying the existing Attagene TRANS-FACTORIAL system to include a panel of nuclear receptors from some or all the following species: human (Homo sapiens), african clawed frog (Xenopus laevis), rainbow trout (Oncorhynchus mykiss), japanese medaka (Oryzias latipes), and zebrafish (Danio rerio). The ECOTOX2-FACTORIAL format uses HepG2, a human liver cell line, with measurements taken at 24 hours after chemical dosing in a 24-well plate. ATG_M_61_EcoTox2 is one of 29 assay components calculated in the ATG_EcoTox2 assay. It is designed to make measurements of mRNA induction, a form of inducible reporter, as detected with fluorescence intensity signals by Reverse transcription polymerase chain reaction (RT-PCR) and Capillary electrophoresis technology.The assay endpoint ATG_M_61_EcoTox2 was analyzed in the positive analysis fitting direction relative to DMSO as the negative control and baseline of activity. Using a type of inducible reporter, measures of mRNA for gain-of-signal activity can be used to understand the background control at the transcription factor-level as they relate to the gene. Furthermore, this assay endpoint can be referred to as a secondary readout, because this assay has produced multiple assay endpoints where this one serves a background control function. To generalize the intended target to other relatable targets, this assay endpoint is annotated to the background measurement intended target family, where the subfamily is internal marker.
# Human liver HepG2 cells are transiently transfected with multiple reporter transcription units (MRTUs) in 6-well plates using FuGene 6 reagent (Roche; 3 ml FuGene/1 mg DNA). The MRTU constructs are regulated by a cis-regulating element (promoter). Each RTU expresses a GAL4-UAS that regulates the transcription of a nearby target reporter gene sequence. A major difference between the CIS and TRANS system is that in CIS activities of endogenous TFs are measured, whereas the TRANS assay evaluates changes in activities of exogenous, chimeric NR-Gal4 proteins. […] At the end of 24 hour incubation, total RNA was isolated using TriZol reagent (Invitrogen). The isolated RNA is then reverse-transcribed using oligo(dT) primer and Mo-MLV reverse transcriptase (Invitrogen) with DNAse I (Ambion) treatment for 30 min. The one-tenth of the produced cDNA was amplified by PCR using Taq DNA polymerase (Invitrogen) and two reporter sequence-specific primers. […] The fragments were purified using Qiaquick PCR columns (Qiagen), analyzed on an ABI 3130xL genetic analyzer (Applied Biosystems) with peak positions identified by using a set of X-rhodamine (ROX)-labeled MapMarker1000 molecular weight standards (BioVentures). […]
row,Structure (SMILES),outcome
1,O=P(Oc1ccccc1)(Oc1ccccc1)Oc1ccccc1,inactive
2,CCCCOCN(C(=O)CCl)c1c(CC)cccc1CC,inactive
3,O=S(=O)(O)C(F)(F)C(F)(F)C(F)(F)C(F)(F)C(F)(F)C(F)(F)F,inactive
4,O=C(O)C(F)(F)C(F)(F)C(F)(F)C(F)(F)C(F)(F)C(F)(F)C(F)(F)F,inactive

# Reference: PubChem BioAssay AID2284371 (EPA ToxCast)
